An excerpt weighted towards active compounds, which were near 10% of everything screened.
BAZ2B block: qHTS Assay for Inhibitors of BAZ2B; AlphaScreen BAZ2B-H3K14Ac peptide displacement; Potency, µM (titrated, usually from 114 µM), actives largely listed as inhibitors; 360,000 tested, 4.4% active; further: nearly all actives have a fitted effect of over 60% in size
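BAZ2B (50 nM) with biotin-H3(5-23)K14Ac peptide (50 nM) in PBS pH 7.4, 0.01% Tween-20, preformed 30 min, then compound 30 min at room temperature; top concentration 110uM. AlphaScreen streptavidin donor/nickel chelate acceptor beads (10 ug/mL final), 20 min dark, signal read.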
G9a block: qHTS Assay for Inhibitors of Histone Lysine Methyltransferase G9a. G9a H3K9 monomethylation, AlphaScreen, 2 h. Potency, µM (series often up to 102 µM), hits mostly inhibitors. AID 504332, 2011. 350,000 tested, 8.8% active; further: nearly all actives have a fitted effect of over 75% in size
Target sequence (Q96KQ7 913-1193 limits assumed): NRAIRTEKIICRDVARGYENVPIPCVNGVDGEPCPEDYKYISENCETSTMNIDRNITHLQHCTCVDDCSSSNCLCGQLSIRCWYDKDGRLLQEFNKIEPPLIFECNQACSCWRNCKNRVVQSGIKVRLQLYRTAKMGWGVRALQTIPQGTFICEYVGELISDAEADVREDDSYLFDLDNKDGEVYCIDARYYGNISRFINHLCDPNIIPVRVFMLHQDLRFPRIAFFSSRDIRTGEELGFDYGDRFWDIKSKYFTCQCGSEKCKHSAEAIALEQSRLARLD
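Signal arises when biotinylated H3K9 peptide, once monomethylated, bridges streptavidin donor and antibody-captured acceptor beads. Enzyme at 20 nM was preincubated 15 min with test compounds; peptide 500 nM and SAM 20 uM then reacted for 2 h.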
GLS inhibitor: qHTS for Inhibitors of Glutaminase (GLS). Glutaminase kidney isoform, mitochondrial (Homo sapiens), O94925. GLS enzymatic activity, qHTS titration. Potency, µM (series often up to 45.5 µM), usual class: inhibitors. 410,000 tested, 0.21% active. AID 624170, 2012
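Human kidney-isoform GLS in 45 mM KH2PO4 pH 8.2, 0.02% Tween-20, with compound, started with 1mM L-Glutamine (added stock). Glutamate oxidase/HRP/Amplex red coupled fluorescence read at start and after 30 min at RT.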
HP1b binding inh: HTS for Inhibitors of HP1-beta Chromodomain Interactions with Methylated Histone Tails; 390,000 tested, 0.56% active; Potency, µM (doses to about 114 µM), hits mostly inhibitors; AlphaScreen HP1-beta / biotin-H3K9me3 peptide binding; AID 540317, 2011; Chromobox protein homolog 1 (Homo sapiens), P83916; further: nearly all actives have a fitted effect of over 70% in size
Target sequence (P83916 whole entry, looked up): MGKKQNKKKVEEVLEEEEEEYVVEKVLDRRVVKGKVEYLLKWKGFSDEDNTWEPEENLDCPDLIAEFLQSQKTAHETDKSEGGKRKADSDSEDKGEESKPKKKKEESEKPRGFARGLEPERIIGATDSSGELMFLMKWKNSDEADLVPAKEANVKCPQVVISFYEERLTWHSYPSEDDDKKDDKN
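Compound inhibition of the preformed complex between 50 nM HP1-beta and 50 nM biotinylated H3K9me3 peptide was read by AlphaScreen. Buffer was PBS pH 7.4 with 0.01% Tween-20. Incubations ran 30 min at room temperature, with 10 ug/mL donor/acceptor beads.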
JMJD2A Tudor inh: qHTS Assay for Inhibitors of JMJD2A-Tudor Domain; 390,000 tested, 4.4% active; AlphaScreen JMJD2A-Tudor / H3K4me3 peptide binding; Lysine-specific demethylase 4A (Homo sapiens), O75164; Potency, µM (series often up to 114 µM), hits mostly inhibitors; AID 504339, 2011; further: nearly all actives have a fitted effect of over 50% in size
L3MBTL1 block: qHTS Assay for the Inhibitors of L3MBTL1; AlphaScreen L3MBTL1–H3K9me1 peptide binding; Potency, µM (doses to about 57.1 µM), hits mostly inhibitors; 230,000 tested, 0.66% active; AID 485360, 2010; further: nearly all actives have a fitted effect of over 60% in size
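L3MBTL1 50 nM + b-AHA-H3(1-15)K9me1 75 nM, 30 min RT; compound added, 30 min RT; streptavidin donor/Ni-chelate acceptor beads 10 ug/mL each final, 30 min RT dark; AlphaScreen read.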
Numbers stand for hits; 0 = inactive; ? = inconclusive; - = no result given; [ ] = dose if it differs, or a comment. The call rests on the fitted dose curve; in most records, active means well fitted curve in the direction sought with a large enough effect; inconclusive means small, poorly fitted or top-dose-only effect, or another doubt; inactive means no such curve, though single readings can be large; an effect the other way counts as inactive or inconclusive.

SMILES	BAZ2B block	G9a block	GLS inhibitor	HP1b binding inh	JMJD2A Tudor inh	L3MBTL1 block
Nc1nc(O)c(N=Nc2ccc(S(N)(=O)=O)cc2)c(=O)[nH]1	0	?	0	0	0	-
COc1cc(NC(=O)CCn2nc(C)c(S(=O)(=O)N3CCCCC3)c2C)cc(OC)c1OC	0	0[12.7 µM]	0	0	0	-
CCOC(=O)c1sc2nc(N3CCOCC3)c3c(c2c1N)CCCC3	0	0	?	0	0	0
CCSS(=O)(=O)c1cccc2cccnc12	22.4µM	0.447µM	10µM	?	1.12µM	0
O=C(Nc1ccc(Cl)cc1C(F)(F)F)C(Sc1cccc[n+]1[O-])c1ccccc1 (stereo not given)	?	-	0	0	0	0
Cc1ccc(OC(=O)COc2ccccc2)c(-n2nc3ccccc3n2)c1	56.2µM	0	0	0	0	-
CCOC(=O)c1[nH]c2ccc(OC)cc2c1NC(=S)N1CCN(C(=O)OCC)CC1	0	0	0	0	0	-
COc1ccc(CNC(=O)CSc2nnc(-c3ccc(NC(C)=O)cc3)n2C)cc1	0	0	0	0	0	-
CCc1ccc(/C=N/n2c(C3CCCCC3)n[nH]c2=S)cc1	0	32µM	0	0	?	-
NC(CC(=O)NC(c1ccccc1)(c1ccccc1)c1ccccc1)C(=O)O (stereo not given)	0	0	0	0	0	-
COc1ccccc1NC(=O)c1ccc(NC(=O)CSc2nncn2C)cc1	0	11.2µM	0	0	0	0
OCCN=c1cc(-c2ccccc2)oc2ccc(Cl)cc12	?	0[0.501 µM]	0	0	0	0
COc1ccc(NC(=O)CN2CCc3ccccc3C2)cc1	-	-	0	?	22µM	-
COc1ccc(C2C=C(c3ccc(Br)cc3)Nc3nc(N4C(=O)CCC4=O)nn32)cc1 (stereo not given)	?	35µM	0	0	?	0
N#CCCn1c(=O)c(-c2ccc(F)cc2)nc2cnc(N3CCNCC3)nc21	-	0[0.501 µM]	-	-	-	-
CC(=O)Nc1ccc(Nc2nc(-c3cc4ccccc4oc3=O)cs2)cc1	0	?	?	0	0	0
Cc1cc(C(=O)CSc2nnnn2-c2ccc(O)cc2)c(C)n1C	0	?	0	?	45µM	0
CCOc1ccc(N=c2scc(-c3ccc(OC)cc3)n2CCO)cc1	?	2.8µM	0	0	?	?
CCn1nc(C)c(CNC(=O)c2ccc(OC3CCN(Cc4ccccn4)CC3)cc2)c1C	79µM	0	0	0	0	-
COc1ccc(N2CCN(C(=O)c3ccc(NS(=O)(=O)c4ccccc4)cc3)CC2)cc1	0	20µM	0	?	0	0
O=C(CCN1CCCC1)Nc1ccc(Br)cc1	0	20µM	0	0	0	0
COCCNC(=O)C1=C(N)C(C(=O)Nc2ccc(C)c(S(=O)(=O)N3CCCCC3)c2)SC1=Nc1ccc(C)cc1C (stereo not given)	0	50.1µM	0	0	0	-
NC(=O)CSc1ncc2c(n1)-c1ccccc1N(Cc1ccc(F)cc1)S2(=O)=O	0	0	0	0	0	-
C#CCN(Cc1ccco1)C(=O)c1cc(COc2ccc(F)cc2Cl)on1	71µM	-	0	0	0[11.4 µM]	0
Cc1ccc(S(=O)(=O)NCCCCCC(=O)Nc2nccs2)cc1	79µM	11µM	0	0	?	0
O=C(CSc1nc2sc3c(c2c(=O)n1-c1ccccc1)CCCC3)N/N=C/c1ccc(C(=O)O)cc1	0	0	0	79µM	79µM	-
COC(=O)C1=C[C@@H](C(=O)OC)C2C3=C(C(=O)[C@@]2(C)NC(=O)c2ccccc2)[C@H](C)[C@@H]2C(=O)N(C)C(=O)[C@@H]2[C@@H]3C1 (stereo not given in full)	-	-	-	0	0	-
O=S(=O)(c1cnc2ccccc2c1)N1CCN(c2nc(-c3cccs3)nc3ccccc23)CC1	-	-	-	0	0	-
